The source of these data is ChEMBL document CHEMBL3988442, “University of Dundee, Small-Polar-MMV Screening Library” (2021).

The target in the assay is T1, Aspartate--tRNA(Asp/Asn) ligase (Mycobacterium tuberculosis (strain ATCC 25618 / H37Rv)) (UniProt P9WFW3).
T1 sequence (whole entry): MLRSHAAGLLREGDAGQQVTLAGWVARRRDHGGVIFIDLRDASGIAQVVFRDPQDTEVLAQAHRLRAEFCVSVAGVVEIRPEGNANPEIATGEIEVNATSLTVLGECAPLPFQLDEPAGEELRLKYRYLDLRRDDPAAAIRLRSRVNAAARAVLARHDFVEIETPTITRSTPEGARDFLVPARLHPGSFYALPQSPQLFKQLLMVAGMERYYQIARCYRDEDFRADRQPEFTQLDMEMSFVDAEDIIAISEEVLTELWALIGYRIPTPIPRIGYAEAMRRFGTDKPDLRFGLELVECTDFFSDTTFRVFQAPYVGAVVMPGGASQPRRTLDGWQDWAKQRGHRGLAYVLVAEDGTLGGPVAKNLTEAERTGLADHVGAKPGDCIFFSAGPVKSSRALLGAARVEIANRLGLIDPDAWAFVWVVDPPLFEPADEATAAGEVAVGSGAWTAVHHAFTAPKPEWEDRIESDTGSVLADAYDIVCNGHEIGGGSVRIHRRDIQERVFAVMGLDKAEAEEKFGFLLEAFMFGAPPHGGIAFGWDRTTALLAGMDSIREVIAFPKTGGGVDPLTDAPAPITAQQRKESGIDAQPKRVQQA
The assay is described as follows: Assay for Asp RNA synthetase-1 from Mycobacterium tuberculosis. As to conditions: 30 µM. The class given is functional. The arrangement: scale not given: in the data most compounds retested in dose-response had high values.
For `COc1ccc(NC(=O)NC(C)(C)c2noc(C)n2)cc1`, the Percent Effect was -6.73%. In the case of `Cc1ccc(SCC(=O)NS(=O)(=O)c2ccc3c(c2)OCCO3)cc1`, the Percent Effect came out at 3.3%. With `CC(C)CN1C(=O)c2ccc(C(=O)NCCc3c[nH]cn3)cc2C1=O`, the Percent Effect was 0.813%.

As to `CCn1cc(Br)c(C(=O)NCc2cccnc2)n1`, the Percent Effect came to 7.19%. The figure for `O=C(CCc1ccsc1)N1CCC(Cc2ccc(CO)cc2)C1` (stereo not given) is 0.501%; for `Cc1cccc(OCCC(=O)NCC(C)(C)C(N)=O)c1` it is 0.144%; for `COc1ncc(-c2nccn2CCN(C)C)cn1` it is -0.836%.

As to `O=C(NCCN1CCNCC1)c1nc2ccccc2c(=O)[nH]1`, the Percent Effect was 2.9%.

For the molecule `Cn1ccc(C(=O)N2CCC[C@]3(C[C@@H](OCc4ccccn4)CO3)C2)n1`, the Percent Effect is -1.05%. As to `CC(C)=CCN1CCOC(Cn2nc(C)cc2C)C1` (stereo not given), the Percent Effect was -3.08%. The figure for `Cc1nccn1C1CCCN(C(=O)c2ccc(N3CCCC3)nn2)C1` (stereo not given) is 2.5%. On to `CN1CCCC(Cc2ccnc3ccncc23)CC1` (stereo not given), for which the Percent Effect is -3.5%. Consider `Cc1cccc(CN(C)Cc2nc3c(cnn3C)c(=O)[nH]2)c1`, for which the Percent Effect turned out to be 3.62%. For the molecule `Cc1cnn(CC(C)NCc2ccc(OCc3ccncc3)cc2)c1` (stereo not given), the Percent Effect is -0.0437%. For the molecule `COc1cccc2c1ccn2CC(=O)N[C@@H](CCSC)C(=O)O`, the Percent Effect was 6.16%.

On to `Cc1ncccc1O[C@H]1CCN(C(=O)Cc2cccs2)CC[C@@H]1O`, for which the Percent Effect was -2.28%.

For `Cc1ccc(C(=O)NCCNc2ncccc2C#N)c(=O)[nH]1`, the Percent Effect was -1.85%. Take `CC(=O)NCCNC(=O)N(C)Cc1ccc2c(c1)OCCO2`: the Percent Effect is -4.52%. For `COc1cccc(-c2nc(C)c(C(=O)NC(CO)CCSC)s2)c1` (stereo not given), the Percent Effect is -3.69%. In the case of `O=C(Cc1cccc(F)c1)N1CCCCC1c1ccn2ccnc2n1` (stereo not given), the Percent Effect was -2.63%. Consider `CC(=O)N1C[C@@H](c2ccsc2)[C@@H]2CN(Cc3ccccc3)CC[C@@H]21`, for which the Percent Effect was 2.13%. For the molecule `CC(c1cccc(S(N)(=O)=O)c1)N(C)CCOc1ccccc1` (stereo not given), the Percent Effect is 0.185%. With `CC(C)NC(=O)CC1COC2(CCN(Cc3cccs3)CC2)C1` (stereo not given), the Percent Effect is -0.0228%. For `NC(=O)C(CNC(=O)COCC(F)(F)F)Cc1ccc(F)cc1` (stereo not given), the Percent Effect came to 0.689%. With `CCc1nc(C(=O)NCc2ccc(N3CCNC(=O)C3)c(F)c2)c[nH]1`, the Percent Effect turned out to be 2.49%. In the case of `c1ccc(CN2CC[C@@H]3O[C@H](COCc4ccncc4)CC[C@@H]32)nc1`, the Percent Effect was -0.574%. Take `Cc1ccc(CC(=O)N2CCCCC2c2nc(C)cs2)cn1` (stereo not given): the Percent Effect is -2.2%. Regarding `CS(=O)(=O)NCC1CCCCN1C(=O)Nc1cccnc1N1CCCC1` (stereo not given), the Percent Effect was -2.73%. On to `Cn1cc(CNCCOc2ccc(F)c(F)c2)c(-c2cccnc2)n1`, for which the Percent Effect is 7.32%. As for `CSCc1cccc(S(=O)(=O)NCCCN2CCOCC2)c1`, the figure is 13.9%; as for `O=C(CCc1ccccn1)N1CCc2cc(Cl)cc(Cl)c2C1`, 15.8%. As for `Cc1cccc(CN2C(=O)CO[C@@H]3CN(Cc4nccn4C)C[C@H]32)c1`, the Percent Effect was -0.971%. In the case of `Cc1cc2nc(SCC(=O)N3CCCC3)n(-c3ccccc3)c(=O)c2[nH]1`, the Percent Effect stood at 15.3%. Regarding `CS(=O)(=O)N1CCC2(CC1)CC(CC(=O)N1CCCC1)c1ccccc12` (stereo not given), the Percent Effect came to 5.87%. As for `Cc1ncc(CNCC2CCCN2c2cccnn2)s1` (stereo not given), the figure is 0.684%. In the case of `CC1COCCN1C(=O)c1cccc(OCc2cscn2)c1` (stereo not given), the Percent Effect was -6.86%. Regarding `COc1ccccc1CC(=O)NS(=O)(=O)c1ccc(C(N)=O)cc1`, the Percent Effect worked out at 1.21%. Take `COc1cccc(CN(C)C(=O)CN2CC(n3nc(C)cc3C)C2)c1`: the Percent Effect came out at 1.62%. In the case of `O=C(c1cncc(Br)c1)N1CCC(O)(Cn2ccc3ccncc32)CC1`, the Percent Effect worked out at 3.38%.

`Cc1cc(C)n(Cc2ccc(C(=O)NCCN3CCOCC3)cc2)n1`: the Percent Effect is -4.18%.
